Screening data: PubChem, National Center for Advancing Translational Sciences (NCATS)
IP6K1 inh = blocks human inositol hexakisphosphate kinase 1; IP6K1 kinase, ADP-Glo luminescence, 2 h; hits give low values; 140,000 tested, 0.81% active; AID 1645851; Q92551; activity change, % (series mostly up to about 58 µM); in the data active means activity change below about -25%
Target sequence (Q92551 whole entry, looked up): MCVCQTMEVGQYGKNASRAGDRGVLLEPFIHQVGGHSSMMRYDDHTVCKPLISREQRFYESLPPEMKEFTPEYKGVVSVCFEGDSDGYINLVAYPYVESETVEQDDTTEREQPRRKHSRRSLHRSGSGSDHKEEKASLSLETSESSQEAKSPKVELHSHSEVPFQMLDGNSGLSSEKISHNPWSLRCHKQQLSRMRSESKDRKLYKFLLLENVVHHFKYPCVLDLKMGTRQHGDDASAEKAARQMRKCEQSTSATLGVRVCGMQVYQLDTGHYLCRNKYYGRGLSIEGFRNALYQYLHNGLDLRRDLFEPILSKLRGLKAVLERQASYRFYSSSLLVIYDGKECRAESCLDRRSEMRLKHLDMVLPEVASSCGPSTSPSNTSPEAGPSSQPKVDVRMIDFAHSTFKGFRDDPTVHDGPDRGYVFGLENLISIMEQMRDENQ
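ADP-Glo luminescence measures ADP made by human IP6K1 during a 2 h RT reaction with ATP/IP6 (mix at 1.3 mM/130 uM); top library doses 57.5 and 19.1 uM final.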
SNCA expr inh = inhibitors of alpha-synuclein (SNCA) gene expression | AID 1671194 | HEK-293 SNCA-luciferase knock-in, luminescence, 24 h | 140,000 tested, 0.17% active | Potency, µM (top dose mostly 57.2 µM), inactives show top-dose activity change, negative = inhibition, actives largely listed as inhibitors;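 further: potency means the concentration at half of the fitted maximal effect; plate controls were DMSO cells for no effect and cell-free wells for full effect; nearly all actives have a fitted effect of over 45% in size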
GPT2 inh = inhibitors of human GPT2 alanine aminotransferase; Q8TD30; Recombinant GPT2, coupled pyruvate oxidase/HRP Amplex Red fluorescence; Potency, µM (highest dose often 57.7 µM), for the others: top-dose activity change, negative = inhibition, most hits filed as inhibitors; 100,000 tested, 0.25% active; further: potency means the concentration at half of the fitted maximal effect; nearly all actives have a fitted effect of over 60% in size
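Fluorescence read-out: pyruvate from GPT2 turnover coupled to pyruvate oxidase, HRP and Amplex Red (0.2mM ThPP, 0.2U/mL PO and HRP, 50uM Amplex final). Substrates 250uM a-KG, 2mM L-alanine; enzyme 10ng/uL; 30 min RT.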
HEK293 viab = reduces viability of HEK-293 SNCA reporter cells | HEK-293-SNCA-luc viability, GF-AFC fluorescence, 24 h | Potency, µM (top dose mostly 57.1 µM), without a hit: at the highest dose activity change, negative = cytotoxicity, actives largely listed as cytotoxic | 150,000 tested, 0.12% active | AID 1671193;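 further: potency means the concentration at half of the fitted maximal effect; 0% = DMSO-treated cells and -100% = medium-only wells without cells; nearly all actives have a fitted effect of over 30% in size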
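HEK-293-SNCA-luc cells (1500/well) plated 24 h, then exposed 24 h to a dilution series; GF-AFC added 30 min at 37C, fluorescence 405/540 nm; normalised to medium-only and DMSO wells, Hill fit.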
IP6K1 conf = confirmation of human IP6K1 inhibitors. shares compounds with IP6K1 inh. 1,200 tested, 13% active. recombinant IP6K1 kinase, ADP-Glo luminescence, 2 h. Potency, µM (top dose mostly 49 µM), for the others: at the highest dose activity change, negative = inhibition, hits mostly inhibitors; further: potency means the concentration at half of the fitted maximal effect; nearly all actives have a fitted effect of over 65% in size
* marks the source's active call; other numbers are inactive results; i = inactive; ? = inconclusive; . = not tested or not shown; [ ] = another dose, or the depositor's remark. Most compounds without a hit are left out; they make up all but 0.9% or so of the library. Unless noted, the call rests on the fitted dose curve; in most records, active means well fitted curve in the direction sought with a large enough effect; inconclusive means small, poorly fitted or top-dose-only effect, or another doubt; inactive means no such curve, though single readings can be large; an effect the other way counts as inactive or inconclusive. Unless noted, on the % scale 0 is the no-effect control and ±100 the full control effect.

SMILES | IP6K1 inh | SNCA expr inh | GPT2 inh | HEK293 viab | IP6K1 conf
COc1ccccc1Nc1ccnc(N2CCC(NC(=O)c3ccc(Cl)nc3)CC2)n1 | -9 | 15% | -12% | 9% | .
COc1cc(OC)cc(C(=O)Nc2cc(-c3nc4ccccc4[nH]3)ccc2C)c1 | -25* | -9% | . | ? | 14%
O=C(NCc1ccccc1)c1c(-c2cccnc2)cc(=O)n2c1CCCC2 | -6 | 71% | ? | 8% | .
Cc1cc(NC(=O)Cn2c(=O)nc(-c3ccccc3F)c3cc(Cl)ccc32)ccc1Br | -25* | 17% | . | 4% | 10%
CCOC(=O)c1cnc2ccc(C(=O)OC)cc2c1Nc1ccc(N2CCOCC2)cc1 | 31 | ? | . | ? | .
COc1ccccc1-c1cc(C(=O)NCc2cccs2)nn2cnnc12 | 20 | ? | -1% | 2%[12.5 µM] | .
O=C(c1ccc(-c2cncnc2)cc1)N1CCC(N[S+](=O)([O-])c2cccs2)CC1 | -9 | ? | i | 16%[12.5 µM] | .
c1cc(N[C@@H]2CCNC2)nc(-c2cnc3ccc(-c4cn[nH]c4)cn23)c1 | -39* | ? | 5% | -40% | ?
COc1cccc(NC(=O)CC2C(=O)OCCN2Cc2ccccc2)c1 (centres undefined) | -48* | 6% | . | 9% | -2%
O=C(NCc1ccccc1)c1ccc(-c2cccc3c2CCNC3)o1 | 32 | 8% | i | -3% | .
OCCC1CCN(c2ccc(-c3nc(CCCc4ccccc4)no3)cn2)CC1 | -1 | 42% | 0%[11.5 µM] | -4% | .
CNC(=O)c1cc(C2CC2)nc2onc(C3CCCN(C(=O)c4ccccc4Cl)C3)c12 (centres undefined) | -5 | . | . | . | .
CCOc1cc(CNc2ccc(O)cc2)cc(Br)c1OCc1ccccc1 | -43* | -6% | . | -11% | ?
CCCSCCCNC(=O)C1CCN(c2nc3ccccc3nc2C(F)(F)F)CC1 | -29* | 1% | . | -1% | -9%
C/C=C/C=C/C=C/C(=O)O[C@@H]1[C@@H](OC)C2=C(C(=O)N(C(C)C(=O)O)C2)[C@@]2(C)CCCC(C)(C)[C@H]12 (some centres undefined) | 11 | . | i | -24%[23.9 µM] | -6%[18.9 µM]
COc1ccc(-c2ccc(C(=O)N3CCCCC3)cc2)nn1 | -51* | . | . | . | ?
OCc1c[nH]c2ccccc12 | -28* | -30% | ? | -13% | -13%[92.2 µM]
Cc1ccc(-n2ncc(C(=O)Nc3ccc4c(c3)OCCO4)c2C2CCN(C(=O)OC(C)(C)C)CC2)cc1 | -26* | -47% | . | ? | 11%
CCOC(=O)c1cc2cc(NC(=O)C3=CC(C)(C)Oc4ccc(OC)cc43)ccc2o1 | 6 | . | . | . | .
CCN1c2cc(C(=O)Nc3ccc(OC)c(Cl)c3)ccc2C(=O)N2CCCC21 (centres undefined) | -9 | 40% | i | -10%[12.5 µM] | .
O=C(N[C@@H]1CCOC[C@H]1Oc1cccc(F)c1)c1cnc2ccccn2c1=O | -42* | 3% | 0%[11.5 µM] | 5% | -4%
CNC(=O)c1cccc(-c2cnc3[nH]cc(CC(=O)NCC(C)C)c3c2)c1 | -3 | 4%[87.6 µM] | -6%[88.5 µM] | -16%[87.6 µM] | .
Cc1nn(-c2ccccc2)c2c1C(C1CC1)N(C1CCN(C(=O)C3CC3)C1)C2=O (centres undefined) | 5 | . | . | . | .
Cc1ccc(C)c(OCC(=O)c2ccc3c(c2)N(CCCC(=O)NCC2CC2)C(=O)CO3)c1 | 16 | -11% | i | ? | .
Cn1nc(-c2ccccc2F)c2cc(C(=O)NCc3ccc(Cl)cc3)sc21 | -39* | ? | . | ? | ?
SMILES | IP6K1 inh | SNCA expr inh | GPT2 inh | HEK293 viab | IP6K1 conf
COc1ccc(CNC(=O)C(=O)Nc2ccccc2OC)cc1 | -6 | 35% | . | -11% | .
O=Cc1cccc(-c2ccccc2F)c1 | -29* | 22%[87.6 µM] | 3%[88.5 µM] | 8%[87.6 µM] | ?
CC1CCN(C(=O)CC#N)CC1N(C)c1ncnc2[nH]ccc12 (centres undefined) | -8 | . | 2% | 7% | -3%
O=Cc1cccc(-c2cccc(C(F)(F)F)c2)c1 | -36* | 2%[87.6 µM] | i | -2%[87.6 µM] | ?
COc1ccnc(-c2nnc3ccc(N(C)c4ccccc4)nn23)c1 | -39* | ? | 1%[88.5 µM] | ? | ?
COc1ccc(CCNc2nc3c(-c4cccc(C)c4)nnn3c3ccccc23)cc1OC | -32* | 14% | . | ? | -5%
Cc1cc(=O)n(CC(=O)NCc2ccccc2Br)c(N(C)Cc2ccccc2)n1 | 2 | -21% | i | -11% | .
Cn1cnc2c(F)c(Nc3ccc(Br)cc3Cl)c(C(=O)NOCCO)cc21 | 15 | 13% | 4% | 12% | -13%
CCCCC(=O)Nc1ccccc1C(=O)OCc1cc(=O)n2nc(C3CCCCC3)sc2n1 | -28* | -1% | . | -20% | -15%
Nc1cccc(-c2ccc(N3CCCCC3)nn2)c1 | -27* | 1.8µM* | -5% | -10% | ?
COCC1CCN(c2ccc(-c3nc(CCCc4ccccc4)no3)cn2)C1 (centres undefined) | -33* | 92% | -1%[11.5 µM] | -4% | -12%
Cn1nnnc1SCCNCc1cc(Br)ccc1OCc1ccccc1Cl | -41* | ? | . | ? | -10%
O=C(CCC[C@H]1NC[C@@H]2C[C@H]1CN(Cc1ccccc1)C2)N1CCN(c2ncccn2)CC1 | -25 | -6% | i | -3% | .
CCC1(C)Cc2c(sc3nc(SC)n(-c4ccc(C)cc4)c(=O)c23)CO1 (centres undefined) | -50* | 6% | . | 11% | 22%
O=C(NC1CC1)C1CCCN(Cc2cccc(-c3cccs3)c2)C1 (centres undefined) | 4 | -18% | -3% | 1% | .
Cc1ccc([C@H]2Nc3ccc(S(=O)(=O)Nc4cccc(Cl)c4C)cc3[C@H]3C=CC[C@H]32)cc1 | -27* | -10% | . | -19% | -5%
Cc1cc(C)cc(Nc2ncnc3c2nc2n3CCCC2)c1 | -32* | 52% | . | 1% | -19%
CCOC(=O)c1ccccc1NC(=O)c1c(-c2ccccc2)noc1C | -31* | ? | . | 5% | -14%
O=C(c1cccc(Cl)c1)N1CCCN(c2ccc3nnc(-c4ccccc4)n3n2)CC1 | 0 | . | . | . | .
COCCNC(=O)c1ccc(OC2CCN(Cc3cccc(SC)c3)CC2)c(Cl)c1 | 3 | -20% | i | -3% | .
CNC(=O)c1cc(C2CC2)nc2onc(C3CCN(C(=O)C4CC4)CC3)c12 | -7 | . | . | . | .
Cc1oc(-c2ccccc2F)nc1Cn1c(SCc2cccc(Cl)c2)nc2ccncc21 | 7 | ? | . | -22% | .
COc1ccc(NC(=O)Cc2csc(COc3cccc(C)c3)n2)cc1OC | -27* | 3% | . | -2% | 34%
Cc1nn(-c2ccccc2)c2c1C(C(C)C)N(C1CCN(C(=O)c3ccccc3Cl)C1)C2=O (centres undefined) | -4 | . | . | . | .
COc1ccc(CC(=O)NC2CCCN(Cc3ccc(-c4cc(C)cc(C)c4)cc3)C2)cc1 (centres undefined) | 9 | -30% | i | 0% | .
